Test results published in the supplement of paper PMC12494721.
Structures can show the parent of a compound that is named as a salt.

Legend:
Conditions in all cases: incubation time: 27 h, anaerobic, 37 °C;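 for the amine columns active = adjusted P below 0.05 in both replicates with a change the same way and a mean fold change under 0.8 or over 1.25; inactive = the rest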
[1] = test system: Clostridium sporogenes DSM 1664; assay: growth (OD595) fold change vs plate DMSO controls (fold change (ratio)); higher = more growth
How it was run: (§1)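 Growth is the fold change relative to the median of plate DMSO controls. Readings came from anaerobic mGAM cultures in 96-well plates grown for 27 h at 37 °C and read at 595 nm. They were blank-subtracted, corrected for compound background with 20 µM compound solutions in water, and converted to OD with a calibration factor of 5. Values are means of 2 biological replicates, and fold changes above 1.5 were set to NA.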

[2] = test system: Escherichia coli IAI1; assay: as above
How it was run: as §1

[3] = test system: Klebsiella aerogenes DSM 30053; assay: as above
How it was run: as §1

[4] = test system: Ruminococcus gnavus DSM 108212; assay: as above
How it was run: as §1

[5] = test system: Klebsiella aerogenes DSM 30053; assay: fold change of Histamine concentration vs plate DMSO controls (fold change (ratio)); higher = more amine produced, active = hit call of the paper (significant change in both replicates, either direction)
How it was run: (§2)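 Amine values are fold changes relative to DMSO-only wells on the same plate. They derive from 27 h, 37 °C anaerobic mGAM cultures of four gut bacterial strains in 80 µL wells, dosed at 20 µM final, or 50 µM final for sweeteners. Extraction of the whole culture, LC–triple-quadrupole MS in dynamic MRM mode, external calibration curves and within-batch drift correction were used, with 2 biological replicates averaged.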

[6] = test system: Clostridium sporogenes DSM 1664; assay: fold change of Tryptamine concentration vs plate DMSO controls (fold change (ratio)); higher = more amine produced, active = hit call of the paper (significant change in both replicates, either direction)
How it was run: as §2

[7] = test system: Ruminococcus gnavus DSM 108212; assay: as above
How it was run: as §2

[8] = test system: Escherichia coli IAI1; assay: fold change of Putrescine concentration vs plate DMSO controls (fold change (ratio)); higher = more amine produced, active = hit call of the paper (significant change in both replicates, either direction)
How it was run: as §2

[9] = test system: Klebsiella aerogenes DSM 30053; assay: as above
How it was run: as §2

[10] = test system: Escherichia coli IAI1; assay: fold change of Cadaverine concentration vs plate DMSO controls (fold change (ratio)); higher = more amine produced, active = hit call of the paper (significant change in both replicates, either direction)
How it was run: as §2

[11] = test system: Klebsiella aerogenes DSM 30053; assay: as above
How it was run: as §2

[12] = test system: Ruminococcus gnavus DSM 108212; assay: fold change of 2-Phenylethylamine concentration vs plate DMSO controls (fold change (ratio)); higher = more amine produced, active = hit call of the paper (significant change in both replicates, either direction)
How it was run: as §2

Row | Compound | growth [1] | growth [2] | growth [3] | growth [4] | fold change of Histamine concentration [5] | fold change of Tryptamine concentration [6] | fold change of Tryptamine concentration [7] | fold change of Putrescine concentration [8] | fold change of Putrescine concentration [9] | fold change of Cadaverine concentration [10] | fold change of Cadaverine concentration [11] | fold change of 2-Phenylethylamine concentration [12]
1 | CCOC(=O)O[C@]1(C(=O)COC(=O)CC)CC[C@H]2[C@@H]3CCC4=CC(=O)C=C[C@]4(C)[C@H]3[C@@H](O)C[C@@]21C [Prednicarbate] (20 µM) | 1.04 | 1.09 | 1.01 | 0.865 | 1.02 (inactive) | 0.97 (inactive) | 1.2 (inactive) | 0.941 (inactive) | 1.03 (inactive) | 1.01 (inactive) | 1.12 (inactive) | 1.41 (inactive)
2 | CC(=O)c1ccc2c(c1)N(CCCN1CCC(CCO)CC1)c1ccccc1S2 [Piperacetazine] (20 µM) | 0.454 | 0.148 | 0.138 | 0 | 0.95 (inactive) | 1.32 (inactive) | 1.17 (inactive) | 0.95 (inactive) | 0.978 (inactive) | 0.846 (inactive) | 0.993 (inactive) | 1.29 (inactive)
3 | C[C@]12C=CC(=O)C=C1CC[C@@H]1[C@@H]2[C@@H](O)C[C@@]2(C)[C@H]1CC[C@]2(O)C(=O)CO [Prednisolone] (20 µM) | 0.973 | 0.997 | 1 | 0.987 | 1.02 (inactive) | 1.03 (inactive) | 0.942 (inactive) | 0.997 (inactive) | 1 (inactive) | 0.997 (inactive) | 1 (inactive) | 0.815 (inactive)
4 | CC(C[N+](C)(C)C)OC(N)=O (centres undefined) [Bethanechol chloride] (20 µM) | 0.85 | 0.962 | 0.937 | 0.707 | 0.98 (inactive) | 1.01 (inactive) | 1.01 (inactive) | 1.03 (inactive) | 1.01 (inactive) | 1 (inactive) | 1 (inactive) | 1.01 (inactive)
5 | COc1c2occc2c(OC)c2c(=O)cc(C)oc12 [Khellin] (20 µM) | 0.981 | 0.994 | 1.03 | 1.11 | 1.06 (inactive) | 1 (inactive) | 1.04 (inactive) | 1 (inactive) | 1.01 (inactive) | 1.02 (inactive) | 0.992 (inactive) | 1.09 (inactive)
6 | COc1ccc(NS(=O)(=O)c2ccc(N)cc2)nn1 [Sulfamethoxypyridazine] (20 µM) | 0.883 | 1.01 | 0.983 | 1.01 | 1.06 (inactive) | 1.03 (inactive) | 1.17 (inactive) | 1.02 (inactive) | 1.03 (inactive) | 1.07 (inactive) | 1.1 (inactive) | 1.44 (inactive)
7 | CCC(C)(CN(C)C)OC(=O)c1ccccc1 (centres undefined) [Amyleine hydrochloride] (20 µM) | 0.952 | 1.01 | 0.983 | 0.997 | 1.02 (inactive) | 0.974 (inactive) | 0.945 (inactive) | 1.04 (inactive) | 1.02 (inactive) | 1.01 (inactive) | 0.983 (inactive) | 0.874 (inactive)
8 | Cn1nnnc1SCC1=C(C(=O)O)N2C(=O)[C@@H](NC(=O)[C@H](O)c3ccccc3)[C@H]2SC1 [Cefamandole sodium salt] (20 µM) | 0 | 0.0343 | 1.08 | 0.971 | 1.04 (inactive) | 0.0204 (active) | 0.141 (active) | 0.968 (inactive) | 1.02 (inactive) | 2.1 (active) | 1.06 (inactive) | 0.118 (active)
9 | C[C@H](CCC(=O)O)[C@H]1CC[C@H]2[C@@H]3CC[C@@H]4C[C@H](O)CC[C@]4(C)[C@H]3CC[C@]12C [Lithocholic acid] (20 µM) | 1.13 | 1.01 | 1.19 | 0.903 | 0.9 (inactive) | 1.03 (inactive) | 1.05 (inactive) | 1.06 (inactive) | 0.999 (inactive) | 0.975 (inactive) | 1.03 (inactive) | 1.09 (inactive)
10 | CC(Oc1ccccc1)C(=O)N[C@@H]1C(=O)N2[C@@H]1SC(C)(C)[C@@H]2C(=O)O (some centres undefined) [Phenethicillin potassium salt] (20 µM) | 0 | 1.05 | 0.995 | 0 | 0.936 (inactive) | 0.0424 (active) | 0.045 (active) | 0.969 (inactive) | 0.954 (inactive) | 1.06 (inactive) | 1.02 (inactive) | 0.0417 (active)
11 | COc1cc([S+](C)[O-])ccc1-c1nc2cccnc2[nH]1 (centres undefined) [Sulmazole] (20 µM) | 0.885 | 0.999 | 0.98 | 1.1 | 0.922 (inactive) | 0.944 (inactive) | 1.19 (inactive) | 0.951 (inactive) | 0.952 (inactive) | 1.02 (inactive) | 1.05 (inactive) | 1.38 (inactive)
12 | O=C1Nc2ccccc2C1(c1ccc(O)cc1)c1ccc(O)cc1 [Oxyphenisatin] (20 µM) | 1.19 | 1.05 | 1 | 0.994 | 1.03 (inactive) | 0.982 (inactive) | 0.935 (inactive) | 1.04 (inactive) | 1 (inactive) | 1.01 (inactive) | 0.999 (inactive) | 0.89 (inactive)
